Source: PubChem BioAssay
Unmarked numbers belong to inactive results. For part of these data: Results with a measured potency or affinity are listed apart. The source made the active and inactive calls. Unless noted, no rule for the calls is given here.

What was measured:
[1] = antimalarial activity against Dd2 strain (AID 2302;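 active = growth inhibition above 50% at the single 2 µM test dose, taken to imply half-maximal potency below 2 µM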;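 also: 0% = DMSO untreated growth and 100% = chloroquine plus artemisinin killed control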); settings: P. falciparum Dd2 in RBCs, LDH growth readout, 72 h; at 2 µM; hits give high values
[2] = human hepatoma cell viability loss – ATP luminescence, cytotoxicity control for P. falciparum antimalarial project, primary screen (AID 2303;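 active = inhibition above 50%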;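 also: 0% = DMSO wells and 100% = digitonin-killed cells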); settings: HepG2 viability, 24-48 h, at 10 µM, hits give high values
[3] = target: L-lactate dehydrogenase (Plasmodium falciparum (isolate CDC / Honduras)) (UniProt Q27743); assay: PfLDH activity inhibition – cell lysate, 3D7 strain, counter-screen for P. falciparum growth inhibition project (AID 2304);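 also: 0% = vehicle and 100% = reference inhibitor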; settings: P. falciparum 3D7 crude extract, LDH APAD/NBT absorbance; at 2 µM; hits give high values
Sequence of L-lactate dehydrogenase (Plasmodium falciparum (isolate CDC / Honduras)) (Q27743 whole entry, looked up): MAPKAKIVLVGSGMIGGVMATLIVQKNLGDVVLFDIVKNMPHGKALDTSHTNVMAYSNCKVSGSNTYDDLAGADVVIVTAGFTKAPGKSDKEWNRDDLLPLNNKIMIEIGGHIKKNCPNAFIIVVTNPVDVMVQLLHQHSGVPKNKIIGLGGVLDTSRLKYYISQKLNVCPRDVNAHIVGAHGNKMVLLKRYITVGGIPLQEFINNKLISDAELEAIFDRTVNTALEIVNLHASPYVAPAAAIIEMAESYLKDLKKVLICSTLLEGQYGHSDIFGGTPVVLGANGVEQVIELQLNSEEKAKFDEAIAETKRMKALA

[4] = inhibition of 3D7 malaria parasite growth – strain 3D7 (AID 2306);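 also: 0% = DMSO wells and 100% = chloroquine plus artemisinin control wells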; settings: P. falciparum 3D7 erythrocytic growth, LDH absorbance, 72 h; at 2 µM; hits give high values
[5] = target: Calcium-dependent protein kinase 1 (Plasmodium falciparum (isolate 3D7)) (UniProt P62344); assay: PfCDPK1 kinase inhibitors, biochemical, TCAMS library (AID 1159585; cut-off not given, nearly all actives have IC50 up to about 0.98 µM;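 also: inhibitors leave more ATP so luminescence rises with inhibition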); settings: recombinant PfCDPK1, Kinase-Glo ATP depletion luminescence
Sequence of Calcium-dependent protein kinase 1 (Plasmodium falciparum (isolate 3D7)) (P62344 whole entry, looked up): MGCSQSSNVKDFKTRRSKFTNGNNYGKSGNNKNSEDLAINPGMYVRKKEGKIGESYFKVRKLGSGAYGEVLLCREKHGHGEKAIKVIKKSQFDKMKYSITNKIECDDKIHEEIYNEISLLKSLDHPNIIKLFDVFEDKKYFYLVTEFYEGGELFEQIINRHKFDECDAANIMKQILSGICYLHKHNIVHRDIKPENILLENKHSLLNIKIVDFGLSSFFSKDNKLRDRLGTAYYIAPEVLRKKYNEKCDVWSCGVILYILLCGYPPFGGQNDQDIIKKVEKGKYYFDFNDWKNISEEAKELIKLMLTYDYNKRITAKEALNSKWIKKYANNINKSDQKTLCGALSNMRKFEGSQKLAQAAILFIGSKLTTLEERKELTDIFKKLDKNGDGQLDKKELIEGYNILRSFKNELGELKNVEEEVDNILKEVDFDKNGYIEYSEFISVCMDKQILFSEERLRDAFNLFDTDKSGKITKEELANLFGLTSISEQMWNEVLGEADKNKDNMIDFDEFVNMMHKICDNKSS

[6] = target: Plasmodium falciparum protein kinase 6 (PK6, PF3D7_1337100) (UniProt Q8IDW1); assay: PfPK6 kinase inhibitors, biochemical, TCAMS library (AID 1159586); settings: recombinant PfPK6, Kinase-Glo ATP depletion luminescence
Sequence of Plasmodium falciparum protein kinase 6 (PK6, PF3D7_1337100) (Q8IDW1 1-305): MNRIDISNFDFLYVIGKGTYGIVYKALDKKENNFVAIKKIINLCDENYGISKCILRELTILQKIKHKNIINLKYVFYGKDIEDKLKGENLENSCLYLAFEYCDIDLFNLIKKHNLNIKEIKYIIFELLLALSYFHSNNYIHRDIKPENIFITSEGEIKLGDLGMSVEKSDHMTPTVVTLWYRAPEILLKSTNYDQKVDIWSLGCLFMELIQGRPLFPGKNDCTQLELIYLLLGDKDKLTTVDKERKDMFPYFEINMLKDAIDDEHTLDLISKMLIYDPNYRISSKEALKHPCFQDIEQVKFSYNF

[7] = target: Protein kinase 7 (PK7), Plasmodium falciparum 3D7 (PF3D7_0213400) (UniProt Q7YTF7); assay: inhibition of Plasmodium PK7 catalytic activity – biochemical, TCAMS antimalarial set, Kinase-Glo luminescence (AID 1159587); settings: recombinant PfPK7, Kinase-Glo ATP depletion luminescence
Sequence of Protein kinase 7 (PK7), Plasmodium falciparum 3D7 (PF3D7_0213400) (Q7YTF7 1-343): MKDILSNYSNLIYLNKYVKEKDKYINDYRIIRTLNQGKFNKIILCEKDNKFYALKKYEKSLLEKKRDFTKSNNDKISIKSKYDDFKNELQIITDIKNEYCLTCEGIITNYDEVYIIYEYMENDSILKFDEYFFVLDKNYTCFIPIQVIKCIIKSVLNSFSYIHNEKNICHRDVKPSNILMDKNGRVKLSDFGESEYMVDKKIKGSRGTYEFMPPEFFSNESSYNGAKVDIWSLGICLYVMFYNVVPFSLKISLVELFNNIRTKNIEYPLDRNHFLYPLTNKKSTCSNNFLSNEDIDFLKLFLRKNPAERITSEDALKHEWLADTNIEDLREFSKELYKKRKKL

[8] = target: Calcium-dependent protein kinase 4 (Plasmodium falciparum (isolate 3D7)) (UniProt Q8IBS5); assay: PfCDPK4 kinase inhibitors, biochemical, TCAMS library (AID 1159588; cut-off not given, nearly all actives have IC50 up to about 0.91 µM); settings: recombinant PfCDPK4, Kinase-Glo ATP depletion luminescence
Sequence of Calcium-dependent protein kinase 4 (Plasmodium falciparum (isolate 3D7)) (Q8IBS5 whole entry, looked up): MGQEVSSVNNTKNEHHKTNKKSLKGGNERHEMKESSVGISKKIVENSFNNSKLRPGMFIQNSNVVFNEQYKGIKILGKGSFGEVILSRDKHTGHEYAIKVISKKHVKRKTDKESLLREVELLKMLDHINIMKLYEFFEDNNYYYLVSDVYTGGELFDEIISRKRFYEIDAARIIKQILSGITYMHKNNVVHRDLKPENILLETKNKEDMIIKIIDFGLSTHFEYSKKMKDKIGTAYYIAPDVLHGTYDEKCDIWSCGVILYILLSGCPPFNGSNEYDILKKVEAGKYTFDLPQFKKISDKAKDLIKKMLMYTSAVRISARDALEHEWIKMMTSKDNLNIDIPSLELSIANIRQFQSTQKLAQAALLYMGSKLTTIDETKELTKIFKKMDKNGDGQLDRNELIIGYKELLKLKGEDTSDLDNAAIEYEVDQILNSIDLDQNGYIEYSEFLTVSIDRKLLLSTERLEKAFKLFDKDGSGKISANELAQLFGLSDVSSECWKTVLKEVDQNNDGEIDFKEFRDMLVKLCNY

Compound	growth inhibition [1]	inhibition [2]	inhibition [3]	growth inhibition [4]	outcome [5]	outcome [6]	outcome [7]	outcome [8]
Cc1ccc(NC(=O)c2ccc(-c3cc4cc(Cl)c(Cl)cc4[nH]3)cc2)cc1OCCN1CCCC1	90% (active)	7%	-6%	101% (active)	inactive	inactive	inactive	inactive
CCN(CC)CCNC(=O)/C(=C/C=C/c1cc2cc(Cl)c(Cl)cc2[nH]1)OC	31%	30%	-4%	88% (active)	inactive	inactive	inactive	inactive
Cc1cc(Br)cnc1CCCCNc1cc(=O)c2ccccc2[nH]1	64% (active)	-1%	-1%	91% (active)	inactive	inactive	inactive	inactive
COc1cc(Nc2nccn3c(-c4ccsc4)cnc23)cc(OC)c1OC	78% (active)	26%	3%	93% (active)	inactive	inactive	inactive	inactive
CC(C)CCN1CCC(Oc2ccc(NC(=O)c3ccsc3)cc2Cl)CC1	81% (active)	19%	0%	89% (active)	inactive	inactive	inactive	inactive
Cc1[nH]c(C)c(-c2cccc(-c3ccc(OC(F)(F)F)cc3)c2)c(=O)c1Br	96% (active)	45%	0%	97% (active)	inactive	inactive	inactive	inactive
CN(C)CCCc1cc2c(cc1Cl)CCN2C(=O)Nc1ccc(-c2ccncc2)c2ccccc12	-2%	4%	-2%	94% (active)	inactive	inactive	inactive	inactive
CCc1cc(-c2onc(C)c2-c2cc3ccccc3o2)c(O)cc1OC	33%	48%	-2%	95% (active)	inactive	inactive	inactive	inactive
CCOC(=O)N/N=C/[C@H](CCc1ccccc1)NC(=O)[C@H](CC(C)C)NC(=O)c1cc2cccc(OC)c2o1	58% (active)	3%	2%	84% (active)	inactive	inactive	inactive	inactive
Oc1ccc(CCNc2nc(NCc3ccccc3-c3ccc(C(F)(F)F)cc3)nc(N3CCCNCC3)n2)cc1	2%	12%	0%	95% (active)	inactive	inactive	inactive	inactive
COc1cccc(Nc2nccc(NCC(O)c3cccc(C(F)(F)F)c3)n2)c1 (configuration not stated)	27%	6%	-4%	96% (active)	inactive	inactive	inactive	inactive
COc1cc(C=CC(=O)N2CCC3(CC2)CC(=O)c2ccccc2O3)cc(OC)c1OC	66% (active)	7%	-1%	88% (active)	inactive	inactive	inactive	inactive
CCOC(=O)c1c(CN(CC)CC)n(-c2ccccc2)c2cc(Br)c(O)cc12	46%	14%	-5%	93% (active)	inactive	inactive	inactive	inactive
CCNCc1cccc(-c2ccc3ccnc(N)c3c2)c1	98% (active)	17%	0%	100% (active)	inactive	inactive	inactive	inactive
CCNc1cc(C(=O)N[C@@H](Cc2ccccc2)[C@H](O)CN[C@@H](C)c2ccccc2)cc(N2CCCC2=O)c1	96% (active)	7%	8%	98% (active)	inactive	inactive	inactive	inactive
FC(F)(F)c1cnc(Sc2nnc(-c3ccco3)o2)c(Cl)c1	97% (active)	-1%	-4%	98% (active)	inactive	inactive	inactive	inactive
Cc1cc(C(=O)Nc2ccc(C)c(-c3nc(N(C(=O)c4ccc(F)c(C)c4)C4CCNCC4)nc4c3ccc(=O)n4-c3c(F)cccc3F)c2)ccc1F	99% (active)	4%	-3%	99% (active)	inactive	inactive	inactive	inactive
C=CCNS(=O)(=O)c1ccc(NC(=O)C(C)Oc2ccc([N+](=O)[O-])cc2)cc1 (configuration not stated)	100% (active)	14%	-3%	101% (active)	inactive	inactive	inactive	inactive
Cc1ccc(C)c(NC(=O)Nc2ccc(Nc3nc(C)cc(N4CCOCC4)n3)cc2)c1	48%	88% (active)	0%	98% (active)	inactive	inactive	inactive	inactive
Cc1ccc2nc(C)n(C3CCN(C(=O)Cc4ccc(F)c(F)c4)CC3)c2c1	100% (active)	4%	0%	100% (active)	inactive	inactive	inactive	inactive

Compound	growth inhibition [1]	inhibition [2]	inhibition [3]	growth inhibition [4]	outcome [5]	outcome [6]	outcome [7]	outcome [8]
CN1CCc2ccc(NC(=O)Nc3ccc(Cl)c(Cl)c3)cc2C1	22%	-10%	1%	80% (active)	inactive	inactive	inactive	inactive
Oc1ccc2[nH]cc(C3CCN(CCCNCc4ccc(-c5ccccc5)cc4)CC3)c2c1	-1%	22%	-4%	101% (active)	inactive	inactive	inactive	inactive
O=C(NCCNc1nc(NCCNC(=O)Nc2ccccc2)c2ccc(=O)n(-c3c(F)cccc3F)c2n1)Nc1ccccc1	87% (active)	1%	6%	94% (active)	inactive	inactive	inactive	inactive
CCC(C)CN1CCN(c2ccc(NC(=O)c3cccs3)cc2)C(C)C1 (configuration not stated)	95% (active)	-4%	-2%	95% (active)	inactive	inactive	inactive	inactive
O=C(CCc1cnc[nH]1)Nc1cccc(-c2ccc(-c3nc4ccccc4[nH]3)cc2)c1	60% (active)	24%	1%	100% (active)	inactive	inactive	inactive	inactive
CC(C)(C)c1nn(-c2ccc(Cl)cc2)c2[nH]c(=O)c(CNC3CCCC3)cc12	99% (active)	-2%	1%	99% (active)	inactive	inactive	inactive	inactive
COc1ccc(Nc2nccc(NCCNC(=O)Nc3ccccc3F)n2)cc1	4%	4%	1%	85% (active)	inactive	inactive	inactive	inactive
NC1CCN(Cc2cccc(-c3cccc(-c4nc5ccccc5[nH]4)c3)c2)C1 (configuration not stated)	-2%	14%	-3%	100% (active)	inactive	inactive	inactive	inactive
CN1CCN(c2ccc(Cl)cc2NC(=O)C2COc3ccccc3O2)CC1 (configuration not stated)	44%	2%	2%	99% (active)	inactive	inactive	inactive	inactive
C#CCNCc1ccc(-c2ccc(-c3nc4ccc(C(F)(F)F)cc4[nH]3)s2)cc1	28%	37%	0%	98% (active)	inactive	inactive	inactive	inactive
Cc1cccc2[nH]c(-c3ccc(-c4ccc(CNCc5cccc(N)c5)cc4)cc3)nc12	84% (active)	12%	-9%	102% (active)	inactive	inactive	inactive	inactive
Cc1ccc(S(=O)(=O)/N=C(\N)NC(N)=O)cc1	2%	26%	1%	94% (active)	inactive	inactive	inactive	inactive
N#Cc1cccc(NC(=O)Nc2cccc(-c3cccc(-c4nc5ccc(C(F)(F)F)cc5[nH]4)c3)c2)c1	99% (active)	74% (active)	5%	100% (active)	inactive	inactive	inactive	inactive
CC(=O)Nc1ccc(C2NC(=O)NC(c3ccccc3)=C2c2nc3ccccc3s2)cc1 (configuration not stated)	96% (active)	-3%	3%	93% (active)	inactive	inactive	inactive	inactive
N#CN1CC[C@H](CS(=O)(=O)c2cccc(Br)c2)C1	74% (active)	8%	-2%	88% (active)	inactive	inactive	inactive	inactive
CN1CCC(C(=O)N(Cc2ccc(-c3ccc(CNCCc4ccccc4)cn3)cc2)C2Cc3ccccc3C2)CC1	97% (active)	65% (active)	-2%	88% (active)	inactive	inactive	inactive	inactive
O=C(Nc1cccc(-c2cccc(-c3nc4ccc(C(F)(F)F)cc4[nH]3)c2)c1)c1cccnc1Cl	58% (active)	56% (active)	1%	95% (active)	inactive	inactive	inactive	inactive
Cc1cc(N2CCC(N(C)C)C2)nc(Nc2ccc(Cl)cc2)n1 (configuration not stated)	17%	11%	2%	99% (active)	inactive	inactive	inactive	inactive
O=C(/C=C/c1ccc(Cl)c(Cl)c1)NCCCCCN1CCC(CCNC(=O)/C=C/c2ccc(Cl)c(Cl)c2)CC1	56% (active)	68% (active)	-5%	101% (active)	inactive	inactive	inactive	inactive
